HepG2 tox = HepG2 cytotoxicity, counter-screen for TGF-b inhibitors; HepG2 CAGA-GFP viability, ATP luminescence, 18 h; AID 588856; Potency, µM (doses to about 46.1 µM), without a hit: at the highest dose activity change, negative = cytotoxicity, most hits filed as cytotoxic; 410,000 compounds, 0.76% hits
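HepG2 CAGA-GFP cells (1000/well, DMEM with 1% FBS) received compound, then TGF-beta at 500 pg/mL final, and were incubated 18 hours at 37 degrees C. Viability was read by CellTiter-Glo luminescence. Media-only wells were set as complete cell-killing and DMSO as no toxicity.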
ATXN2 expr inh = inhibitors of ATXN2 expression; Potency, µM (doses to about 57 µM), for the others: at the top dose activity change, negative = inhibition, actives largely listed as inhibitors; 360,000 compounds, 0.72% hits; HEK-293 ATXN2-luciferase reporter, luminescence, 24 h; note: % is set by controls: 0 for no effect and ±100 for the full control effect; nearly all actives have a fitted effect of over 55% in size
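ATXN2-luciferase reporter cells (luciferase flanked by upstream and downstream ATXN2 gene portions) were treated 24 h at 37 °C with compounds at up to 57 uM. SteadyGlo luminescence gave expression; GF-AFC fluorescence gave viability.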
S2 tox = cell viability loss in ATXN counter-screen | 400,000 compounds, 0.49% hits | S2 cells (HEK-293 line with an ATXN2-luciferase reporter) viability, CellTiter-Fluor protease fluorescence, 24 h | Potency, µM (doses to about 56.7 µM), most hits filed as cytotoxic; note: nearly all actives have a fitted effect of over 40% in size
VP16 counter = Gal4-VP16 reporter inhibition counter-screen | Drosophila S2 Gal4-VP16 UAS-luciferase, luminescence, 20 h | AID 2546 | Potency, µM (titrated, usually from 53.6 µM), without a hit: at the top dose activity, negative = inhibition, most hits filed as inhibitors | 310,000 compounds, 3.5% hits;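 note: Gal4-VP16 expression switched on by copper sulfate through the metallothionein promoter; % is set by controls: 0 for no effect and ±100 for the full control effect; nearly all actives have a fitted effect of over 50% in size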
TGFb inhibitor = TGF-b pathway inhibition; AID 588855; HepG2 CAGA-GFP TGF-b/SMAD3 reporter, GFP fluorescence, 18 h; TGF-beta stimulated, 500 pg/mL final; Potency, µM (highest dose often 46.1 µM), for inactives: at the highest dose activity, negative = inhibition, most hits filed as inhibitors; 410,000 compounds, 1.2% hits; note: % is set by controls: 0 for no effect and ±100 for the full control effect; nearly all actives have a fitted effect of over 65% in size
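HEPG2 CAGA-GFP cells (1000/well, DMEM with 1% FBS) were pre-incubated 2 h at 37 degrees C, given compound by pin tool, then stimulated with TGF-beta at 500 pg/mL final for 18 h before per-cell GFP fluorescence imaging.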
RORgamma inh = blocks mouse ROR gamma transcriptional activity. Drosophila S2 Gal4-RORgamma UAS-luciferase reporter, 20 h. P51450. Potency, µM (highest dose often 53.6 µM), for inactives: at the top dose activity change, negative = inhibition, usual class: inhibitors. 310,000 compounds, 5.4% hits; note: % is set by controls: 0 for no effect and ±100 for the full control effect; nearly all actives have a fitted effect of over 60% in size
Target sequence (P51450 whole entry, looked up, the tested form may be a part): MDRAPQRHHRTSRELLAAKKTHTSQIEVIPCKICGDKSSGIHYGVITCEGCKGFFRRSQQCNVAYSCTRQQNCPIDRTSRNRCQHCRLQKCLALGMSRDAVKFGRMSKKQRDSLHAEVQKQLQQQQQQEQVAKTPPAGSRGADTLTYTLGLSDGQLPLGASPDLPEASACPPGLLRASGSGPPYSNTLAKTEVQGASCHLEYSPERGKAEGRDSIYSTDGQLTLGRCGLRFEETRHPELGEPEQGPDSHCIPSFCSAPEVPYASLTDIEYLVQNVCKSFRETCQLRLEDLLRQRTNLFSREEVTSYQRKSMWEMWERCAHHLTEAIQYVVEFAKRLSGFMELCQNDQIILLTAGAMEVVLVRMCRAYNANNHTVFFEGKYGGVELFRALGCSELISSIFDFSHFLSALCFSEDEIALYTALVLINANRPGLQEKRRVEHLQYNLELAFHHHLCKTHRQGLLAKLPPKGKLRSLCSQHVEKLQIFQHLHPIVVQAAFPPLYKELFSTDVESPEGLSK
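Luciferase reporter read in Schneider cells carrying Gal4-RORγ (mouse) and UAS-Photinus luciferase; cells given compound 1 h before 700 uM copper sulfate induction, then incubated 20 h at ambient temperature.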
* marks the source's active call; other numbers are inactive results; i = inactive; ? = inconclusive; . = not tested or not shown; ! = repeats disagree; [ ] = remark or other dose. Compounds with a hit are over-represented: about 6.1% of the library has one in this group of screens. Calls come from the whole dose curve; as a rule, active = well fitted curve in the direction sought with a large enough effect; inconclusive = small, poorly fitted or top-dose-only effect, or another doubt; inactive = no such curve, though single readings can be large; an effect the other way counts as inactive or inconclusive. Potency is the fitted concentration of half-maximal effect.

SMILES	HepG2 tox	ATXN2 expr inh	S2 tox	VP16 counter	TGFb inhibitor	RORgamma inh
CC(C)C[C@H]1CNC(=S)N1CC1CCCN1C[C@H](Cc1ccc(O)cc1)N1C[C@H](Cc2ccccc2)N(CC2CCCCC2)C1=S (stereo not given in full)	-2%	-27%	?	.	?	.
COC(=O)c1cc2c([nH]c1=O)CC(c1ccccc1)CC2=O (stereo not given)	-18%	.	.	.	-13%	.
COc1ccc(NC(=O)C(NS(=O)(=O)c2cccc3nsnc23)C(C)C)cc1OC (stereo not given)	8%	8%	i	.	-6%	.
Cc1ccc(O)c(-c2cc(C(F)(F)C(F)F)[nH]n2)c1	-17%	15%	i	-5%	?	34%[10 µM]
O=C(c1cnn(-c2nccc(-c3ccccc3C(F)(F)F)n2)c1C1CC1)N1CCN(CCO)CC1	.	.	i	.	.	.
N#Cc1ccccc1Cn1c(SCC(=O)NCc2ccccc2)nc2ccccc21	3%	-7%	?	.	0%	.
Cc1ccc(-c2cc(C(=O)Nc3c(C(=O)c4ccc(C)c(F)c4)oc4ccccc34)no2)cc1	5%	0%	i	.	-2%	.
COc1cccc(OCc2nc3ccccc3n2Cc2ccccc2)c1	-55%	33%	i	.	?	.
CCCCNCC(=O)Nc1sc(C)c(C)c1C(=O)OCC	-3%	4%	i	?	-6%	13µM*
COc1ccc(OCc2nc3ccccc3n2Cc2ccccc2Cl)cc1	-40%	-25%	i	.	?	.
COc1ccc(N2C(=O)CC(N3CCC(O)(c4cccc(C(F)(F)F)c4)CC3)C2=O)cc1 (stereo not given)	0%	-2%	i	?	19%	2.5µM*
Cc1cc(=O)[nH]c(NN=Cc2cc(Br)ccc2O)n1	-7%	?	?	.	?	.
COc1ccc(CCn2c(C)cc(C(=O)CSc3nc(N)cc(=O)[nH]3)c2C)cc1	-32%	?	i	?	-11%	25%
C/C(CC(=O)Nc1cccc(Cl)c1Cl)=N\NC(=O)c1ccccc1N	5%	1%	i	-83%	-27%	13µM*
COC(=O)[C@]1(C)CCC[C@@]2(C)C3CC[C@@]4(C)C[C@]3(CCC21)CC(=O)N4 (stereo not given in full)	-15%	-1%	i	.	-38%	.
Cc1ccc(C2CC(=O)Nc3cc4c(cc32)OCCO4)cc1Br (stereo not given)	-38%	-18%	i	.	13µM*	.
CCCCNC(=S)N/N=C/c1ccc(C#N)cc1	-14%	-24%	i	?	-3%	11%
CC(C(=O)Nc1ccccc1C(F)(F)F)n1nnc2sc3c(c2c1=O)CCCC3 (stereo not given)	-15%	-7%	i	.	-30%	.
C[C@@H]1CCCCO[C@@H](CN(C)Cc2ccc(C(F)(F)F)cc2)[C@@H](C)CN([C@H](C)CO)C(=O)c2cc(N(C)C)ccc2O1	-25%	?	22µM*	.	?	.
O=C(COc1ccccc1Cl)NC(=S)N1CCc2ccccc21	-13%	?	?	1.1µM*	-21%	0.71µM*
CC(C)C(NC(=O)c1ccccc1Br)c1ccccc1 (stereo not given)	-4%	1%	i	-18%	11%	5%
CCCCCC(=O)N1C[C@@H](O)[C@H](n2cc(-c3ccc(F)cc3)nn2)C[C@@H]1c1ccc(C)cc1	-31%	0%	?	.	18µM*	.
O=C(CO)N1CCC(c2[nH]nc(-c3ccc(Cl)cc3)c2-c2ccncn2)CC1	.	-14%	.	.	.	.
O=c1c(S(=O)(=O)c2ccccc2)cn(Cc2ccccc2)c2cc(N3CCOCC3)c(F)cc12	-3%	.	.	.	5%	.
O=C(CCN1CCN(c2ccccc2)CC1)N/N=C/c1ccc([N+](=O)[O-])o1	-64%	?	i	-20%	?	18µM*
SMILES	HepG2 tox	ATXN2 expr inh	S2 tox	VP16 counter	TGFb inhibitor	RORgamma inh
CCOc1ccc(C(=O)NC(=S)Nc2ccc(N3CCC(C)CC3)cc2)cc1[N+](=O)[O-]	-14%	-8%	i	?	14%	0.4µM*
CCOc1c(Cl)cc(CNCC(O)c2ccccc2)cc1OC (stereo not given)	-29%	-9%	i	?	-15%	7.1µM*
O=C(c1cc(-c2ccc(Br)cc2)n[nH]1)N1CCN(S(=O)(=O)c2ccc(Br)s2)CC1	-37%	.	.	.	-6%	.
O=C(Nc1ccc(Cl)cc1)C1Cc2c(-c3ccc(Cl)cc3)ccnc2O1 (stereo not given)	-57%	?	i	.	?	.
CCOC(=O)c1sc2nc(C)[nH]c(=S)c2c1C	-7%	6%	i	0.79µM*	-15%	0.56µM*
Cc1ccc(-c2nc3c(c(=O)c4ccccc4n3C)c(=O)n2Cc2ccco2)cc1	31%	-8%	i	-8%	13%	-7%
COc1ccc(Cl)cc1C(=O)NC(=S)Nc1ccccc1N1CCOCC1	-7%	-6%	i	.	4%	.
Cc1ccc(C(O)(C(=O)NNc2ccc3ccccc3n2)c2ccc(C)cc2)cc1	-3%	?	i	8.9µM*	-5%	10µM*
CCOc1c(Br)cc(CNC2CCCCCCC2)cc1OC	11µM*	.	?	2%	?	?
Cc1ccccc1OCC(=O)Nc1ccc(Cc2ccncc2)cc1	-26%	?	i	10µM*	-31%	?
COC(=O)N/N=C1\CCCc2ccccc21	8%	4%	i	1%	-1%	20%
COc1ccc(NC(=O)Nc2nnc(N(C)C3CCCCC3)s2)c(OC)c1	-104%	.	.	.	11µM*	.
Cc1ccc(C(=O)/C=C/Nc2ccccc2C(N)=O)cc1	-63%	-32%	i	2.8µM*	-16%	0.5µM*
CCC1NC(=S)N(C2CCCCC2)C1=O (stereo not given)	-9%	1%	i	?	-1%	11µM*
CCOc1ccc(/C=N\NC(=O)CC(=O)NCCc2ccccc2)cc1	-44%	-18%	i	.	-13%	.
CC(C)=CCC/C(C)=C/CO/N=C1/C[C@@H](O)[C@@H](O)[C@@H]2[C@@H]3C(=O)N(Cc4ccccc4)C(=O)[C@H]3CC[C@H]12	.	.	.	-4%[10 µM]	.	-2%[10 µM]
CCOc1ccc(-n2cc(-c3ccccc3)c3c(NCc4ccc(F)cc4)ncnc32)cc1	-22%	.	.	.	-4%	.
C=CCc1cccc(/C=N/n2cnnc2)c1O	2%	-2%	i	-12%[0.365 µM]	21%	7.1µM*
COc1ccc(C(=O)NC2=NCCS2)cc1S(=O)(=O)N1CCCCC1C (stereo not given)	3%	.	i	-2%	-23%	14µM*
COc1cc(C(=O)NCCc2csc(-c3ccc(Cl)cc3)n2)cc(OC)c1OC	8%	20µM*	.	.	-14%	.
CC1=C(C(=O)OCc2ccccc2)C(c2ccc3c(c2)OCO3)NC(=O)N1CCCC(=O)O (stereo not given)	-1%	-5%	i	.	2%	.
CCN(CC(=O)Nc1cc(OC)ccc1OC)Cc1nc2ccccc2c(=O)[nH]1	-1%	4%	i	-7%	13%	20µM*
